Results: PubChem BioAssay
Several values for one entry are separate records, joined by “and”; a condition that tells them apart may be missing. Equal values may be shown once. The source holds several records for some structures; these can differ, active in one and inactive in another. Activity calls are given as the source filed them.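 Rule for the calls, unless noted: active = compounds whose cell count with miR-34 switched on is under 0.7 times the count with it off; inactive = the rest.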

How the values were obtained:
[1] = stimulators of nuclear beta-catenin in C2C12, primary screen, imaging, WNT3A-conditioned medium, mouse C2C12, NPC library (AID 1117326; in the data active = nuclear beta-catenin stimulation mostly above about 4.2%, no sharp cut-off; inactive = mostly below about 10%; note: reference of the scale not given here); conditions: stronger effect = higher value
[2] = stimulators of insulin release from INS-1E, primary screen, cell-based, 5 mM glucose, NPC library (AID 1117329;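 active = compound raises insulin release from rat beta cells at 5 mM glucose, no numeric limit stated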; note: reference of the scale not given here); conditions: rat INS-1E insulin secretion, at 10 µM, stronger effect = higher value
[3] = growth inhibition of GSK3B-pretreated HCT116 cells – cell-based, CellTiter-Glo, 0.2 to 20 µM (AID 1117336;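 active = compounds lowering colon cancer cell viability after pretreatment blocking the GSK3B kinase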); conditions: HCT116 viability after GSK3B inhibitor, at 20 µM, stronger effect = higher value
[4] = inhibition of endothelial tube formation, primary screen, imaging, VEGF stimulated, CD31 staining, tube area, NPC library (AID 1117340;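 active = compound that reduces growth-factor-driven endothelial tube area in a mixed cell culture, no cutoff stated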); conditions: VEGF-stimulated ADSC/ECFC co-culture, at 10 µM, stronger effect = higher value
[5] = glucagon-like peptide 1 release enhancers, primary assay, NCI-H716 cell line, NPC library (AID 1117341;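 active = compound raises GLP1 secretion from the human gut endocrine cells, with no numeric limit stated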; note: reference of the scale not given here); conditions: NCI-H716 cells, at 10 µM, stronger effect = higher value
[6] = HCT116 colon cancer cell growth inhibition, primary screen, CellTiter-Glo luminescence, NPC library (AID 1117342;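 active = compounds that lower survival of HCT116 colon cancer cells in the luminescence readout, no numeric limit stated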); conditions: at 20 µM (top of the series)
[7] = CellTiter-Glo luminescent readout of SW480 viability loss, NPC library primary (AID 1117343;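 active = compounds that lower viability of the colon cancer cells in the luminescence readout, with no numeric limit stated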); conditions: CellTiter-Glo luminescence; at 20 µM (top of the series) unless noted
[8] = decreased DLD-1 cellular survival, CellTiter-Glo luminescent readout, NPC compound collection, primary HTS (AID 1117346;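 active = compounds that lower survival of DLD-1 colon cancer cells in the luminescence readout, no cutoff given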); conditions: DLD-1 viability, CellTiter-Glo luminescence; at 20 µM (top of the series)
[9] = system: Aerobactin synthetase IucA (Klebsiella pneumoniae); test: IucA aerobactin synthetase inhibitors, biochemical, Tocris library, absorbance (AID 1345561; call rule not given here;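 note: 100% = enzyme without compound and 0% = no enzyme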); conditions: purified IucA enzyme assay, absorbance (OD) read-out; stronger effect = lower value;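 tested at 8 µM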
[10] = sensitizers of A549 cells to miR-34 induction, primary screen, imaging, A549 dox-inducible miR-34, nuclei and caspase counts (AID 1347080); conditions: A549 miR-34 inducible, Hoechst nuclei count, 48 h
[11] = viability rescue of complex I mutant cybrids, primary screen, cell-based, galactose medium, ATP luminescence (AID 1645843;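 active = z-score of at least 1.8 in each of two replicates, scored against plate mean and spread of sample wells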;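 note: positive z means more ATP and so rescue of galactose-driven cybrid death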); conditions: complex I mutant cybrid cells, 72 h, stronger effect = higher value
[12] = liver-stage malaria parasite growth inhibition, primary screen, cell-based, HepG2, luciferase luminescence, HepG2 viability (AID 624349; in the data active = parasite load remaining mostly below about 12%, no sharp cut-off; inactive = mostly above about 10%;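 note: 100% = mean of DMSO negative control wells on the same plate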); conditions: P. berghei liver stage in HepG2, luciferase luminescence, concentration not given here; parasite load remaining: stronger effect = lower value; viability: measured here: HepG2 viability without parasites
[13] = survival rescue of mitochondrial mutant cells in low glucose, primary screen, MELAS cybrids, Rieske KO mouse fibroblasts, CellTiter-Glo (AID 1508586;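 active = mean z-score across replicates of 1.96 or higher in either the MELAS or the Rieske mutant cell line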;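 note: z relative to plate mean and SD of compound and empty wells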)
[14] = biological target: NAD(+) hydrolase SARM1 (Homo sapiens) (UniProt Q6SZW1); test: SARM1 TIR NADase inhibitors, cell lysate, NAD-Glo luminescence (AID 1508614;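 active = compound whose remaining NAD level is above about 45 nM, limit read from the data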;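 note: higher remaining NAD means stronger inhibition of SARM1 NADase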); conditions: SAM-TIR HEK293T lysate NADase, at 1 µM, stronger effect = higher value
Sequence of NAD(+) hydrolase SARM1 (Homo sapiens) (Q6SZW1 whole entry, looked up): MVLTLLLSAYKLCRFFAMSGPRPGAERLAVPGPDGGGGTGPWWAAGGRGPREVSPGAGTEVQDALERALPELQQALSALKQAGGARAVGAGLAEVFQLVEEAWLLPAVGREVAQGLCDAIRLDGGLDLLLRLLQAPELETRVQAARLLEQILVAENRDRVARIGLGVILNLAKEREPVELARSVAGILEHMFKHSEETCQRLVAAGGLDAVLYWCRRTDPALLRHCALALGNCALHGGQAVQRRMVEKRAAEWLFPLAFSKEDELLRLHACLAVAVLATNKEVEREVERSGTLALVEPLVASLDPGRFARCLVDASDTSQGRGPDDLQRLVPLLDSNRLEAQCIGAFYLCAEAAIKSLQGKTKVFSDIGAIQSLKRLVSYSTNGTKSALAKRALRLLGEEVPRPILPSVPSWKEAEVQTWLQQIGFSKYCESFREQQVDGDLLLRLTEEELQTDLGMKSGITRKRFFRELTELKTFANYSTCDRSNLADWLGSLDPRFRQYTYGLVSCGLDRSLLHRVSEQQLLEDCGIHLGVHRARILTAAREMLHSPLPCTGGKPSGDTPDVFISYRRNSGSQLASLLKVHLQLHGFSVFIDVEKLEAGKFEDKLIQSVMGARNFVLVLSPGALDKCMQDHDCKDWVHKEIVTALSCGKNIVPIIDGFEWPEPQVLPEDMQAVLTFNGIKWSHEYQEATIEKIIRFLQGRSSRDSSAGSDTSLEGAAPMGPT

[15] = stronger effect = lower value, cell number ratio, induced over uninduced
[16] = measured here: relative caspase fold change +Dox/-Dox
[17] = measured here: total cells with miR-34 induction, stronger effect = lower value
[18] = measured here: total cells without miR-34 induction
[19] = MELAS cybrid survival, CellTiter-Glo 48 h, stronger effect = higher value
[20] = Rieske KO mouse fibroblast survival, CellTiter-Glo 72 h

FC(F)(F)c1ccccc1-n1ccnc1
nuclear beta-catenin stimulation ([1]; at 10 µM): 1.3% (inactive)
nuclear beta-catenin stimulation ([1]; stimulation, at 2 µM): -0.4%
insulin secretion stimulation [2]: 1.7% (inactive)
viability decrease [3]: 2% (inactive)
tube area decrease [4]: -7.9% (inactive)
GLP1 secretion stimulation [5]: -1.9% (inactive)
inhibition of viability [6]: 2.03% (inactive)
viability decrease (inhibition) [7]: -83.5% (inactive)
viability decrease (inhibition) [8]: 4.5% (inactive)
remaining activity [9]: 102% (inactive)
fold change [10, 15]: 0.976 (inactive) and 0.948 (inactive) and 0.969 (inactive)
fold change [10, 16]: 1.92 and 1.05 and 0.962
cell count [10, 17]: 9410 and 5980 and 9120
cell count [10, 18]: 9640 and 6310 and 9410
z-score [11]: 0.425 (inactive) and 1.96 (inactive)

COc1ccc(CCN(C)CCCN2CCc3cc(OC)c(OC)cc3CC2=O)cc1OC
nuclear beta-catenin stimulation ([1]; at 10 µM): 1.2% (inactive)
nuclear beta-catenin stimulation ([1]; stimulation, at 2 µM): 0%
insulin secretion stimulation [2]: 10.7% (inactive)
viability decrease [3]: -11.1% (inactive)
tube area decrease [4]: -12.6% (inactive)
GLP1 secretion stimulation [5]: 7.6% (inactive)
inhibition of viability [6]: 7.5% (inactive)
viability decrease (inhibition) [7]: -4.7% (inactive)
viability decrease (inhibition) [8]: 12.1% (inactive)
remaining activity [9]: 98.9% (inactive)
fold change [10, 15]: 0.903 (inactive)
fold change [10, 16]: 1.41
cell count [10, 17]: 8020
cell count [10, 18]: 8880
z-score [11]: -0.34 (inactive)

CN(C)C/C=C(/c1ccc(Br)cc1)c1cccnc1
parasite load remaining [12]: 94.7% (inactive) and 60.5% (inactive)
viability [12]: 85.2% and 195%
nuclear beta-catenin stimulation ([1]; at 10 µM): 1.1% (inactive)
nuclear beta-catenin stimulation ([1]; stimulation, at 2 µM): -0.9%
insulin secretion stimulation [2]: 45% (active)
viability decrease [3]: -1.3% (inactive)
tube area decrease [4]: 9.7% (inactive)
GLP1 secretion stimulation [5]: 8% (inactive)
inhibition of viability [6]: 41.9% (inactive)
viability decrease (inhibition) [7]: 52.1% (active)
viability decrease (inhibition) [8]: 5.9% (inactive)
remaining activity [9]: 124% (inactive)
fold change [10, 15]: 1.02 (inactive) and 0.948 (inactive) and 0.885 (inactive)
fold change [10, 16]: 0.961 and 0.963 and 4.02
cell count [10, 17]: 8760 and 8650 and 11500
cell count [10, 18]: 8570 and 9130 and 13000
z-score [11]: -0.1 (inactive) and -0.42 (inactive)

Cc1ccc2c(c1)c1c3n2CCNC3CCC1 (stereo not drawn)
parasite load remaining [12]: 192% (inactive)
viability [12]: 76.9%
nuclear beta-catenin stimulation ([1]; at 10 µM): 3% (inactive)
nuclear beta-catenin stimulation ([1]; stimulation, at 2 µM): 2%
insulin secretion stimulation [2]: 0.5% (inactive)
viability decrease [3]: -63.6% (inactive)
tube area decrease [4]: 18.5% (inactive)
GLP1 secretion stimulation [5]: 11.2% (inactive)
inhibition of viability [6]: 44% (inactive)
viability decrease (inhibition) [7]: 73.4% (active)
viability decrease (inhibition) [8]: 29.4% (inactive)
remaining activity [9]: 98.7% (inactive)
fold change [10, 15]: 0.931 (inactive) and 0.909 (inactive)
fold change [10, 16]: 0.816 and 0.659
cell count [10, 17]: 8540 and 8100
cell count [10, 18]: 9170 and 8920
z-score [13, 19]: 0.468 (inactive)
z-score [13, 20]: -0.847
z-score [11]: -0.41 (inactive)

CC[N+](CC)(CC)CCOc1ccc(/C=C/c2ccccc2)cc1
nuclear beta-catenin stimulation ([1]; at 10 µM): 0.4% (inactive)
nuclear beta-catenin stimulation ([1]; stimulation, at 2 µM): -0.8%
insulin secretion stimulation [2]: 1.3% (inactive)
viability decrease [3]: -35.4% (inactive)
tube area decrease [4]: 82.5% (active)
GLP1 secretion stimulation [5]: -1.8% (inactive)
inhibition of viability [6]: 46.8% (inactive)
viability decrease (inhibition) [7]: -6% (inactive)
viability decrease (inhibition) [8]: 56.2% (active)
remaining activity [9]: 112% (inactive)
fold change [10, 15]: 1.12 (inactive) and 0.929 (inactive)
fold change [10, 16]: 0.542 and 0.715
cell count [10, 17]: 2640 and 2410
cell count [10, 18]: 2350 and 2590
z-score [11]: -1.29 (inactive) and -0.77 (inactive)

COc1ccc2c(c1OC)C(=O)O[C@@H]2[C@H]1c2c(cc3c(c2OC)OCO3)CCN1C
parasite load remaining [12]: 89.7% (inactive) and 72.1% (inactive)
viability [12]: 104% and 75.4%
nuclear beta-catenin stimulation ([1]; at 10 µM): 3.5% (inactive)
nuclear beta-catenin stimulation ([1]; stimulation, at 2 µM): 0.1%
insulin secretion stimulation [2]: 2% (inactive)
viability decrease [3]: 55.6% (active)
tube area decrease [4]: 4.1% (inactive)
GLP1 secretion stimulation [5]: -1.8% (inactive)
inhibition of viability [6]: 46.2% (inactive)
viability decrease (inhibition) [7]: 90.4% (active)
viability decrease (inhibition) [8]: 2.7% (inactive)
remaining activity [9]: 111% (inactive)
fold change [10, 15]: 0.961 (inactive) and 0.857 (inactive) and 1.04 (inactive)
fold change [10, 16]: 0.539 and 1.29 and 0.971
cell count [10, 17]: 6010 and 7290 and 6960
cell count [10, 18]: 6250 and 8520 and 6720
remaining NAD [14]: 10 nM (inactive)
z-score [11]: 0.555 (inactive) and 0.075 (inactive)

Cc1cc(C)c(/C=C2\C(=O)Nc3ccccc32)[nH]1
parasite load remaining [12]: 27.2% (inactive)
viability [12]: 69.7%
nuclear beta-catenin stimulation ([1]; at 10 µM): 9.9% (inactive)
nuclear beta-catenin stimulation ([1]; stimulation, at 2 µM): 0.7%
insulin secretion stimulation [2]: -0.8% (inactive)
viability decrease [3]: 20.1% (inactive)
tube area decrease [4]: 99.7% (active)
GLP1 secretion stimulation [5]: 12.8% (inactive)
inhibition of viability [6]: -18.7% (inactive)
viability decrease (inhibition) [7]: 48.7% (inactive)
viability decrease (inhibition) [8]: 37.2% (inactive)
remaining activity [9]: 104% (inactive)
fold change [10, 15]: 1.05 (inactive) and 0.921 (inactive) and 0.87 (inactive)
fold change [10, 16]: 0.773 and 1.14 and 1.43
cell count [10, 17]: 4600 and 5070 and 6640
cell count [10, 18]: 4380 and 5510 and 7630
z-score [11]: 0.06 (inactive) and 0.095 (inactive)

O=S1(=O)c2cccc3cccc(c23)N1CCCN1CCN(c2ccc(F)cc2)CC1
nuclear beta-catenin stimulation ([1]; at 10 µM): 1.8% (inactive)
nuclear beta-catenin stimulation ([1]; stimulation, at 2 µM): 17.7%
insulin secretion stimulation [2]: 3.4% (inactive)
viability decrease [3]: 74.5% (active)
tube area decrease [4]: -3% (inactive)
GLP1 secretion stimulation [5]: 0.3% (inactive)
inhibition of viability [6]: 104% (active)
viability decrease (inhibition) [7]: 136% (active)
viability decrease (inhibition) [8]: 84.5% (active)
remaining activity [9]: 92.7% (inactive)
fold change [10, 15]: 0.902 (inactive)
fold change [10, 16]: 1.69
cell count [10, 17]: 7340
cell count [10, 18]: 8140
z-score [11]: -0.675 (inactive)

Cc1ccc(=O)n(-c2ccccc2)c1
nuclear beta-catenin stimulation ([1]; at 10 µM): 2.8% (inactive)
nuclear beta-catenin stimulation ([1]; stimulation, at 2 µM): 0.6%
insulin secretion stimulation [2]: -1.2% (inactive)
viability decrease [3]: -0.3% (inactive)
tube area decrease [4]: 13.3% (inactive)
GLP1 secretion stimulation [5]: -2% (inactive)
inhibition of viability [6]: -4.6% (inactive)
viability decrease (inhibition) [7]: 39.2% (inactive)
viability decrease (inhibition) [8]: 12.8% (inactive)
remaining activity [9]: 120% (inactive)
fold change [10, 15]: 1.05 (inactive) and 0.91 (inactive) and 0.937 (inactive)
fold change [10, 16]: 1.33 and 1.82 and 0.797
cell count [10, 17]: 11000 and 8480 and 9430
cell count [10, 18]: 10500 and 9310 and 10100
z-score [13, 19]: -0.113 (inactive)
z-score [13, 20]: -0.414
z-score [11]: 0.38 (inactive) and -0.08 (inactive)

COCC(=O)O[C@]1(CCN(C)CCCc2nc3ccccc3[nH]2)CCc2cc(F)ccc2[C@@H]1C(C)C
nuclear beta-catenin stimulation ([1]; at 10 µM): 14.4% (inactive)
nuclear beta-catenin stimulation ([1]; stimulation, at 2 µM): -2.2%
insulin secretion stimulation [2]: 3.5% (inactive)
viability decrease [3]: 107% (active)
tube area decrease [4]: 67.6% (active)
GLP1 secretion stimulation [5]: 20.1% (active)
inhibition of viability [6]: 110% (active)
viability decrease (inhibition) [7]: 130% (active)
viability decrease (inhibition) [8]: 101% (active)
remaining activity [9]: 86.1% (inactive)
fold change [10, 15]: 0.582 (active) and 1.03 (inactive)
fold change [10, 16]: 0.681 and 1.08
cell count [10, 17]: 108 and 550
cell count [10, 18]: 186 and 534
z-score [11]: -1.29 (inactive) and -0.675 (inactive)
